Sfp PPTase inh – blocks B. subtilis Sfp PPTase activity; Biochemical Sfp PPTase activity, qHTS; Q9F4F7; AID 1490; hit rate 3.5% among 310,000; Potency, µM, most hits filed as inhibitors;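 further: the enzyme is Sfp with the accession as filed and its product quenches rhodamine fluorescence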
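Step 1, compound plus 15 nM Sfp-PPTase, 15 min, room temperature. Step 2, add rhodamine-CoA (5 uM) and BHQ-2-YbbR (12.5 uM). Step 3, read 525/598 nm fluorescence at 0 and 30 min.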
GRP78 ERSR act – ER stress response induction in glioma | U87-MG GRP78 promoter luciferase reporter, 16 h | Potency, µM, hits mostly activators | hit rate 0.02% among 420,000; further: series mostly up to about 76 µM; nearly all actives have a fitted effect of over 35% in size
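ERSR induction read as luciferase luminescence (Bright-Glo, 10 min at room temperature) in stably transfected human U87-MG glioma cells exposed to compounds for 16 h, using GRP78 as sensor.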
VDR inh – inhibitors of human vitamin D receptor; VDR-SRC2-3 peptide fluorescence polarization, 2 h; Potency, µM, hits mostly inhibitors; hit rate 0.93% among 400,000; AID 504847
Target sequence (P11473 whole entry, looked up): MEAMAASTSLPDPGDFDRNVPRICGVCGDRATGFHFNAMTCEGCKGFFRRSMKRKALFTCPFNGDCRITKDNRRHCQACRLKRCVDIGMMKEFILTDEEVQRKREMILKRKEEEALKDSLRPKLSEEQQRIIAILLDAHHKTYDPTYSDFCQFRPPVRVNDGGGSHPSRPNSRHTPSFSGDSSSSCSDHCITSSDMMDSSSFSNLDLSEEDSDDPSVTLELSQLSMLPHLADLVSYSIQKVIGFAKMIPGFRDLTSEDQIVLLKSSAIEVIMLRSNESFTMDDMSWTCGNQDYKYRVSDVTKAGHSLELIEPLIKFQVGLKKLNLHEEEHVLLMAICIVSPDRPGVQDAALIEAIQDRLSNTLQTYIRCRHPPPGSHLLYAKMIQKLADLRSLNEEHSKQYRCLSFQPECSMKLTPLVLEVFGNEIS
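Signal is fluorescence polarization, reporting how far test compounds block the interaction of VDR with the SRC2-3 coregulator peptide after a 2 h room-temperature incubation.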
G9a block – blocks human histone lysine methyltransferase G9a; AID 504332; G9a H3K9 monomethylation, AlphaScreen, 2 h; Potency, µM (highest dose often 102 µM), usual class: inhibitors; hit rate 8.8% among 350,000; further: nearly all actives have a fitted effect of over 75% in size
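Chemiluminescent proximity detection of H3K9 monomethylation, read after 10 min bead incubation in the dark. Reaction: 20 nM G9a, 500 nM biotin-H3K9 peptide, 20 uM SAM cofactor, 2 h, room temperature, following 15 min enzyme-compound preincubation.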
12-LOX inh – inhibitors of human 12S-lipoxygenase ALOX12; hit rate 1.1% among 580,000; P18054; purified 12hLO, xylenol orange hydroperoxide absorbance; Potency, µM (top dose mostly 108 µM), hits mostly inhibitors
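Purified human 12hLO at 150 nM in 25 mM Hepes, 0.01% Triton X-100, pH 7.0, preincubated 15 min at room temperature with compound. Reaction started with 40 uM arachidonic acid, 30 min at room temperature. Hydroperoxide measured by Fe-xylenol orange, 573/405 nm absorbance ratio.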
Large screens that a line does not name were inactive. The full list was thinned out, with hits kept by preference. The call rests on the fitted dose curve; in most records, active means well fitted curve in the direction sought with a large enough effect; inconclusive means small, poorly fitted or top-dose-only effect, or another doubt; inactive means no such curve, though single readings can be large; an effect the other way counts as inactive or inconclusive.

Cc1noc(NS(=O)(=O)c2ccc(NC(=O)c3ccc(Cl)c(S(=O)(=O)N(C)c4ccccc4)c3)cc2)c1C	G9a block 50.1µM (no result: Sfp PPTase inh)
CC(=O)Nc1ccc(CNC(=O)c2cc(=O)[nH]c3ccccc23)cc1	none (no result: Sfp PPTase inh, GRP78 ERSR act, VDR inh, G9a block)
Cn1c(N2CCOCC2)c(/C=N/OC(=O)c2cccnc2Cl)c2ccccc21	Sfp PPTase inh 22µM, G9a block inconclusive
COc1ccccc1C(=O)N(Cc1ccc(C(C)C)cc1)C1CCS(=O)(=O)C1 (configuration not stated)	none (no result: Sfp PPTase inh, GRP78 ERSR act, VDR inh, G9a block)
COC1=C(OC)C(=O)C(Sc2ccc3ccccc3c2)=CC1=O	VDR inh 8.9µM, 12-LOX inh 2µM (no result: Sfp PPTase inh, G9a block)
COc1ccc(-c2cc(CNc3nc(NC(C)C)nc4cc(-c5ccccc5)sc34)on2)cc1	12-LOX inh 44.7µM (no result: Sfp PPTase inh, VDR inh, G9a block)
Cc1cccc(C2Nc3ccccc3C(=O)N2CCc2ccccc2)n1 (configuration not stated)	none
Cc1cc(NC(=O)CSc2nnc(NC(=O)C3CC(=O)N(c4ccccc4)C3)s2)no1 (configuration not stated)	VDR inh inconclusive, G9a block inconclusive
COc1cc(C2C3=C(CCCC3=O)Nc3c(C#N)cnn32)ccc1O (configuration not stated)	none (no result: Sfp PPTase inh, GRP78 ERSR act, VDR inh, G9a block)
COc1cccc(N2CC(C(=O)Nc3nnc(SCCC4OCCO4)s3)CC2=O)c1 (configuration not stated)	VDR inh inconclusive, G9a block 28.2µM
CCCCCOc1ccc(/C=C2\Cc3ccccc3C2=O)cc1	none (no result: Sfp PPTase inh, GRP78 ERSR act, VDR inh, G9a block)
CN(C(=S)NC(=O)C1(C)CC1(Cl)Cl)c1ccccc1 (configuration not stated)	none
CC(C)(C)c1ccc(COC(=O)c2ccc(S(C)(=O)=O)cc2)cc1	none (no result: Sfp PPTase inh, GRP78 ERSR act, VDR inh, G9a block)
N#CC1=C(S)N(c2ccc(F)cc2)C(c2cccs2)NC1=O (configuration not stated)	Sfp PPTase inh 56µM, VDR inh inconclusive, G9a block 16µM, 12-LOX inh inconclusive
CCc1cccc(NC(=O)Cn2c(-c3cnccn3)nc(C)c(C)c2=O)c1	none (no result: Sfp PPTase inh, GRP78 ERSR act, VDR inh, G9a block)
CC(=O)C(Cl)C(=O)Nc1ccccc1 (configuration not stated)	Sfp PPTase inh inconclusive, VDR inh 14.1µM, G9a block 44.7µM
C=CCn1c(SCc2ccc(C#N)cc2)nnc1-c1ccccc1	G9a block 1.4µM
C=CCn1c(N2CCCCC2)nc2c1c(=O)[nH]c(=O)n2C	none (no result: Sfp PPTase inh, GRP78 ERSR act, VDR inh, G9a block)
Cc1cccc(OCC(=O)N(Cc2cccs2)C2CCS(=O)(=O)C2)c1C (configuration not stated)	G9a block 50µM
Cc1cc(N=O)c(C)cc1O	none (no result: Sfp PPTase inh, GRP78 ERSR act, VDR inh, G9a block)
COc1cc(/C=C\C(=O)Nc2cc(=O)n(C)c(=O)n2C)cc(OC)c1OC	none
Cc1nn(-c2ccccn2)c2c1-c1nc(N3CCOCC3)ncc1CC2	Sfp PPTase inh 45µM, G9a block inconclusive
COc1ccc(-c2c[n+]3c4n2CCCCC4=C(c2ccccc2)C3)cc1	G9a block 14.1µM, 12-LOX inh inconclusive
COc1ccccc1/C=C/C(=O)c1ccc(Cl)cc1	Sfp PPTase inh inconclusive, VDR inh inconclusive
S=c1[nH]nc(CNc2cccc(Cl)c2)o1	G9a block 18µM
Cc1nc2nc(SCC(=O)c3ccc4ccccc4c3)[nH]c2cc1Br	none (no result: Sfp PPTase inh, GRP78 ERSR act, VDR inh, G9a block)
COc1ccc(OC)c(NC(=O)Cn2c(N3CCc4ccccc4C3)nc(C)cc2=O)c1	none (no result: Sfp PPTase inh, GRP78 ERSR act, VDR inh, G9a block)
CCCS(=O)(=O)N1CCN(Cc2ccc3c(c2)c2ccccc2n3CC)CC1	G9a block inconclusive, 12-LOX inh inconclusive
COC(=O)[C@@]1(Cc2ccc(F)cc2)[C@H]2c3cc(C(=O)N(C)C)n(Cc4ccc(O)c(OC)c4)c3C[C@H]2CN1C(=O)c1ccccc1	none (no result: GRP78 ERSR act, VDR inh, G9a block, 12-LOX inh)
CC(C)(C)Nc1nc(-c2ccc3c(c2)CCN3C(=O)C2CC2)cs1	G9a block 40µM
COc1ccc(/C(C#N)=C/c2cc(Br)c(OCCOc3ccccc3)c(OC)c2)cc1OC	none (no result: Sfp PPTase inh, GRP78 ERSR act, VDR inh, G9a block)
O=C(NC(=S)NNC(=O)c1ccccc1[N+](=O)[O-])c1ccccc1	Sfp PPTase inh 35.5µM, VDR inh inconclusive, G9a block 2.51µM, 12-LOX inh inconclusive
Cc1cc2c(c(=O)n1CCN(C)C)C(c1ccc(Cl)cc1Cl)C(C#N)=C(N)O2 (configuration not stated)	12-LOX inh 56µM (no result: Sfp PPTase inh, GRP78 ERSR act, VDR inh, G9a block)
